Assay results from the supplement of paper PMC6555819.

Assays:
Experiment in all cases: PBM binding z-score (relative to random genomic background probes); higher = stronger binding; sequences stand for … in GC…GCGATTGACAGCGTAGAATGAAGG
[1] = test system: PPARg:RXRa DBDmut IVT, anti-RXR (DBD mutation: RXRa K156A/R161A, NR concentration 270 nM, RXRa partner concentration 90 nM)
Method in brief: (§1)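 For binding z-scores, the reference was random background probes on custom Agilent 4×180K protein-binding microarrays. These arrays were incubated 1 h with ligand-free nuclear receptor dimers in PBS pH 7.4, 2% milk, 0.02% Triton X-100, 1 mM DTT, 0.2 mg/mL BSA and 0.4 mg/ml salmon testes DNA. Fluorescence was scanned after antibody detection of each partner (one per run) and regression-normalized.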

[2] = test system: PPARg:RXRa IVT, anti-PPARg (NR concentration 270 nM, RXRa partner concentration 90 nM)
Method in brief: as §1

[3] = test system: PPARg DBDmut:RXRa IVT, anti-PPARg (DBD mutation: PPARg1 K132A/R137A, NR concentration 270 nM, RXRa partner concentration 90 nM)
Method in brief: as §1

[4] = test system: PPARg DBDmut IVT, anti-PPARg (DBD mutation: PPARg1 K132A/R137A, NR concentration 270 nM)
Method in brief: as §1

[5] = test system: PPARg homodimer (NR concentration 180 nM)
Method in brief: as §1

[6] = test system: PXR:RXRa (NR concentration 270 nM, RXRa partner concentration 90 nM)
Method in brief: as §1

[7] = test system: PXR homodimer (NR concentration 270 nM)
Method in brief: as §1

[8] = test system: RARa:RXR (NR concentration 270 nM, RXRa partner concentration 90 nM)
Method in brief: as §1

[9] = test system: RARa homodimer (NR concentration 270 nM)
Method in brief: as §1

[10] = test system: RARb:RXRa (NR concentration 270 nM, RXRa partner concentration 90 nM)
Method in brief: as §1

Row | Sequence | PBM binding z-score [1] | PBM binding z-score [2] | PBM binding z-score [3] | PBM binding z-score [4] | PBM binding z-score [5] | PBM binding z-score [6] | PBM binding z-score [7] | PBM binding z-score [8] | PBM binding z-score [9] | PBM binding z-score [10]
1 | ATATGTAGGTTGGCTGGGGTCATTCAGACTAGGC | 2.56 | 2.75 | 1.35 | 1.7 | 2.57 | 5.98 | 4.44 | 5.69 | 0.758 | 2.62
2 | TCTGCTAGGTCAGTTGGTCAGCTACCGAGCTGCC | 2.75 | 3.45 | 0.596 | 0.667 | -0.139 | 0.0735 | -0.891 | 0.438 | -0.931 | 3.14
3 | CCTATTTGTTGACCATAAGGGCAACCGAAGCTCG | 0.427 | 0.84 | 0.694 | 0.679 | 1.94 | 1.09 | 0.998 | 1.35 | 1.45 | 1.72
4 | TCTTGTAGAGCAAGCAGGTTAAGAAAGCCTGAGT | 1.77 | 0.824 | -0.533 | -0.908 | -0.862 | -0.144 | -0.157 | -0.225 | -0.639 | -0.127
5 | CTCGAAAGGTCGGTTAAGGTGAGTATACGGATAA | 0.549 | 1.14 | 0.246 | 0.287 | 1.69 | 2.61 | 0.341 | 1.97 | 0.996 | 3.22
6 | ATCGAAAGGTCGGGAGGTGAGTATACAGAAAGGC | 0.224 | 1.47 | 2.2 | 1.16 | 1.74 | 2.12 | 0.567 | 2.81 | 1.38 | 3.48
7 | TCTTGTGGATCAAGCAGGTTAAGAAAGCCTGAGT | 1.46 | 0.177 | -0.713 | 0.262 | -0.187 | 0.422 | 0.248 | 0.506 | -0.587 | 0.161
8 | ATCGAAAGGTCGAAGGTGAGTATGCCCACCCGAA | 0.0846 | 2.48 | 0.798 | 0.662 | 1.31 | 3.12 | -0.415 | 4.46 | -0.229 | 3.83
9 | CGACCTAGGTCATCCAGGACAGTGAATACATTGA | 3.28 | 3.89 | -0.0715 | 0.195 | 2.02 | 2.45 | 0.923 | 3.21 | 0.643 | 4
10 | GCTAGTTGGTCAGTGAAAGGTCACACACCGGTCG | 1.21 | 2.97 | 0.254 | 0.307 | 3.99 | 5.13 | 1.02 | 5.89 | 1.88 | 4.27
11 | CGTCCAACGTCATAGGAGGTCAGTGAAGACAGAT | 0.0965 | 1.08 | 0.0644 | -0.0605 | 1.13 | 2.24 | 0.731 | 1.79 | 0.648 | 2.14
